# Measurements reported in PubChem BioAssay (NCATS).
# Inconclusive results are not listed. Where a call stands in place of a potency, no number is given. Values without a mark were called inactive. The source made the active and inactive calls. Calls come from the whole dose curve; as a rule, active = well fitted curve in the direction sought with a large enough effect; inconclusive = small, poorly fitted or top-dose-only effect, or another doubt; inactive = no such curve, though single readings can be large; an effect the other way counts as inactive or inconclusive.
# Columns and labels:
# [1] = target: Rap guanine nucleotide exchange factor 3 (Homo sapiens) (UniProt O95398); experiment: Confirmatory qHTS for antagonist of cAMP-regulated guanine nucleotide exchange factor 3 (EPAC1) (AID 1645880); note: nearly all actives have a fitted effect of over 55% in size; note: potency is the fitted concentration of half-maximal effect
# Sequence of Rap guanine nucleotide exchange factor 3 (Homo sapiens) (O95398 whole entry, looked up): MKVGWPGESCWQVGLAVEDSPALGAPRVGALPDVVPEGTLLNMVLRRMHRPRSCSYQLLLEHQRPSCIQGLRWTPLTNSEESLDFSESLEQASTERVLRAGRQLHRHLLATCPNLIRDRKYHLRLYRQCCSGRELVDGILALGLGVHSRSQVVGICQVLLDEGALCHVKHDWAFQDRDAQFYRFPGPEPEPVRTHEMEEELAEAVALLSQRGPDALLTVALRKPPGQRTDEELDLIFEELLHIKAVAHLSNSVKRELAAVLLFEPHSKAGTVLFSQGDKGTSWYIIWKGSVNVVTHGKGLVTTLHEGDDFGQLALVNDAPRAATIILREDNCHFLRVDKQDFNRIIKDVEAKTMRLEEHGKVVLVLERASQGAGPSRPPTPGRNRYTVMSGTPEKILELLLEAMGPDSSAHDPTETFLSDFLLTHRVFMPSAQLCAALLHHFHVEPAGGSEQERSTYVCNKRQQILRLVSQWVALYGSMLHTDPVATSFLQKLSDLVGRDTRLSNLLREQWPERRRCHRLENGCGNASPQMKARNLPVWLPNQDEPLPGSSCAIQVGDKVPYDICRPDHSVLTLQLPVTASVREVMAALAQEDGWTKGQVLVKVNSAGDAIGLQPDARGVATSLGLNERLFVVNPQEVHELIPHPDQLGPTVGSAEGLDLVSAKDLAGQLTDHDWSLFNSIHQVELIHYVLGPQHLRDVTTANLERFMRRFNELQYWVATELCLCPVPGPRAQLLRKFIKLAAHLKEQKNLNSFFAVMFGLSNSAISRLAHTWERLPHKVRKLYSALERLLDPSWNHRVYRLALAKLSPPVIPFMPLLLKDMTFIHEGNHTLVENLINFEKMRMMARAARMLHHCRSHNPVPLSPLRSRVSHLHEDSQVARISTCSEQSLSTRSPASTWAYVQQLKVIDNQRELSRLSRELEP
# Procedure, shortened: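 Nucleotide exchange uses 100 nM EPAC1, 250 nM RAP1B-BODIPY-GDP and 50 uM GDP, with compounds in a concentration-titration series. After 5 min at room temperature, fluorescence (480 nm ex/540 nm em) is read every 5 min for 30 min. Data are normalized to control ATA and DMSO.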
# [2] = target: Rap guanine nucleotide exchange factor 3 (Homo sapiens) (UniProt O95398); experiment: Confirmatory qHTS for agonist of cAMP-regulated guanine nucleotide exchange factor 3 (EPAC1) (AID 1645881); note: nearly all actives have a fitted effect of over 75% in size; note: potency is the fitted concentration of half-maximal effect;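 for activation: EPAC1 catalysed release of BODIPY-GDP from Rap1B seen as fluorescence loss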
# [3] = target: Rap guanine nucleotide exchange factor 4 (Homo sapiens) (UniProt Q8WZA2); experiment: Confirmatory qHTS for agonist of cAMP-regulated guanine nucleotide exchange factor 4 (EPAC2) (AID 1645884);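 note: nucleotide exchange releases bodipy-GDP from Rap1 and this lowers its fluorescence; nearly all actives have a fitted effect of over 65% in size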; note: potency is the fitted concentration of half-maximal effect
# Sequence of Rap guanine nucleotide exchange factor 4 (Homo sapiens) (Q8WZA2 whole entry, looked up): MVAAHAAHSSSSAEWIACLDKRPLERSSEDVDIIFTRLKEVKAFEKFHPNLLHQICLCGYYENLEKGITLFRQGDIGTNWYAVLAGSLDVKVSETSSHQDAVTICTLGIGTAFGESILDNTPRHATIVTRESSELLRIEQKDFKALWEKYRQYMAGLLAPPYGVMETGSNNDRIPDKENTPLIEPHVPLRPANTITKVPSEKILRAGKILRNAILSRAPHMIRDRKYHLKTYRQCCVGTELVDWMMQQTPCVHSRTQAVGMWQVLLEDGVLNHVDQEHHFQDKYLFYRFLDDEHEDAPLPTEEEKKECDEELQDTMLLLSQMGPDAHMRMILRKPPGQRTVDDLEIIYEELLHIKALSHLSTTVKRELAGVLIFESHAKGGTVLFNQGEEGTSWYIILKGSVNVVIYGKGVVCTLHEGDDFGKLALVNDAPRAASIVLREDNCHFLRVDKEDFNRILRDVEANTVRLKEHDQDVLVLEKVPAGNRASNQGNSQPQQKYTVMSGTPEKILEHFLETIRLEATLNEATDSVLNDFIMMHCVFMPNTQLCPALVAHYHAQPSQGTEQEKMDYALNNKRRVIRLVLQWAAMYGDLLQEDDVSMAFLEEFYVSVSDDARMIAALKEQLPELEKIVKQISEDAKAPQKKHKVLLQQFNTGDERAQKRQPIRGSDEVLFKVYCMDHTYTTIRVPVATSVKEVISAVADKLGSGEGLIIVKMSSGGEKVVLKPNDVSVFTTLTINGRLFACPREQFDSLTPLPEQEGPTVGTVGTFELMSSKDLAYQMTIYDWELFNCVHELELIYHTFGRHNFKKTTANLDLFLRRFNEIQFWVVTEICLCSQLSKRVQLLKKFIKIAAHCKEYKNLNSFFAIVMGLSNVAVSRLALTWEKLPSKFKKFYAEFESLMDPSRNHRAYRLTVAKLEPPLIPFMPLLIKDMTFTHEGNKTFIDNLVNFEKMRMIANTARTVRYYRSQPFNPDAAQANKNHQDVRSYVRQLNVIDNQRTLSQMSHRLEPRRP
# [4] = target: Rap guanine nucleotide exchange factor 4 (Homo sapiens) (UniProt Q8WZA2); experiment: Confirmatory qHTS for antagonist of cAMP-regulated guanine nucleotide exchange factor 4 (EPAC2) (AID 1645885); note: nearly all actives have a fitted effect of over 25% in size
# [5] = target: Rap guanine nucleotide exchange factor 3 (Homo sapiens) (UniProt O95398); experiment: Counterscreen qHTS for antagonist of cAMP-regulated guanine nucleotide exchange factor 3 (EPAC1) (AID 1645888);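 note: fluorescence loss as bound BODIPY-GDP is released from Rap1B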
# Procedure, shortened: (§1)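 Rap1B–BODIPY-GDP (250 nM) with 50 uM GDP; compounds pin-transferred to 9.74 nM–152 uM final (activator) or from 7.32 nM upwards (inhibitor). Fluorescence Ex/Em 480/540 nm read at 5 and 30 min, then after adding cAMP or buffer, at room temperature.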
# [6] = target: Rap guanine nucleotide exchange factor 3 (Homo sapiens) (UniProt O95398); experiment: Counterscreen qHTS for agonist of cAMP-regulated guanine nucleotide exchange factor 3 (EPAC1) (AID 1645889); note: nearly all actives have a fitted effect of over 40% in size; note: potency is the fitted concentration of half-maximal effect
# Procedure, shortened: as §1
# [7] = qHTS for Inhibitors of the vitamin D receptor (VDR): Hit Validation using a Texas Red Assay (AID 602201); note: potency is the fitted concentration of half-maximal effect
# Procedure, shortened: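 Fluorescence polarization with 1.5 uM VDR-LBD, LG19078 and 7 nM Texas Red (final). After 2 hours at ambient temperature, read at Ex 595 nm/Em 615 nm.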
# [8] = target: Tumor susceptibility gene 101 protein (Homo sapiens) (UniProt Q99816); experiment: qHTS Assay for Iinhibitors of HIV-1 Budding by Blocking the Interaction of PTAP/TSG101: Hit Validation (AID 651600); note: potency is the fitted concentration of half-maximal effect; nearly all actives have a fitted effect of over 70% in size
# Sequence of Tumor susceptibility gene 101 protein (Homo sapiens) (Q99816 whole entry, looked up, the tested form may be a part): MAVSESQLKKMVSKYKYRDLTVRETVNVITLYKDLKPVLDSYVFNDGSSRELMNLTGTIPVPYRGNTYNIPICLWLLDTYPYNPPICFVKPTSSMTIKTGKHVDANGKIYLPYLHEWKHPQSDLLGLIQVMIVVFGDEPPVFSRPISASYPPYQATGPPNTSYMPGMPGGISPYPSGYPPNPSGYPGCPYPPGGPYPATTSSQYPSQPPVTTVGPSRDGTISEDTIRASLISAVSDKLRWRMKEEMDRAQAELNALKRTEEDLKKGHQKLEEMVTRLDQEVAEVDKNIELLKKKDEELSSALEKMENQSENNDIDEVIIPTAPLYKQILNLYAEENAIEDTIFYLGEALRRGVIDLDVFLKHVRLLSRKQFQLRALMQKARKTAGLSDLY
# Procedure, shortened: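 Displacement of a FITC-labeled PTAP-motif peptide (50 nM) from the Tsg101 binding domain (10 uM) was monitored by fluorescence polarization after a 20 min room-temperature incubation.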
smiles,measurement,setting,value
O=C1NC(=O)N(Cc2ccc(F)cc2)C(=O)/C1=C\c1ccc([N+](=O)[O-])s1,Potency,[1],12 µM (active)
same,Potency,[2],inactive
same,Potency,[3],inactive
same,Potency,[4],inactive
same,outcome,[5],inactive
same,Potency,[6],22.4 µM (active)
Cc1ccccc1N1C(=O)NC(=O)/C(=C\c2ccc3c(c2)CCCN3Cc2ccccc2)C1=O,Potency,[7],28.2 µM (active)
same,Potency,[1],16.9 µM (active)
same,Potency,[2],inactive
same,Potency,[3],inactive
O=[N+]([O-])c1ccc(NCc2ccccc2)c2nonc12,Potency,[8],1.03 µM (active)
same,Potency,[1],inactive
same,Potency,[2],8.91 µM (active)
same,Potency,[3],100 µM (active)
same,Potency,[4],inactive
same,Potency,[6],22.4 µM (active)
CCOC(=O)[C@]12Cc3ccccc3[C@H]1N(Cc1ccccc1)C(=O)c1cc(OC)ccc12,Potency,[1],inactive
same,Potency,[2],inactive
same,activation,[3],"-5.98% [at 17.1 µM, percent relative to cAMP agonist control]"
same,"activity change, negative = inhibition",[5],2.15% [at 30.8 µM]
COC(=O)N1C(c2ccccc2)C1c1ccccc1 (stereo not drawn),Potency,[1],inactive
same,Potency,[2],inactive
same,activation,[3],"10.2% [at 17.1 µM, percent relative to cAMP agonist control]"
same,"activity change, negative = inhibition",[5],4.2% [at 30.8 µM]
COc1ccc(OC)c(N2C(=O)NC(=O)/C(=C/c3ccc([N+](=O)[O-])s3)C2=O)c1,Potency,[1],7.94 µM (active)
same,Potency,[2],inactive
same,activation,[3],"2.06% [at 17.1 µM, percent relative to cAMP agonist control]"
same,"activity change, negative = inhibition",[4],-32.4% [at 12.7 µM]
same,activation,[6],21.8% [at 30.8 µM]
O=C(c1cc(Cl)cc(Cl)c1)N1Cc2ccccc2-n2nncc2C1,Potency,[1],inactive
same,Potency,[2],inactive
same,activation,[3],"-5.36% [at 17.1 µM, percent relative to cAMP agonist control]"
same,"activity change, negative = inhibition",[4],-20.5% [at 12.7 µM]
same,activation,[6],5.77% [at 30.8 µM]
CCn1c(O)c(C=Nc2ccc(N3CCOCC3)cc2)c(=O)n(CC)c1=S,Potency,[8],9.19 µM (active)
same,Potency,[1],inactive
same,Potency,[2],inactive
same,Potency,[3],112 µM (active)
same,Potency,[4],inactive
same,outcome,[5],inactive
Cc1ccc(N)c(C(=O)c2ccc(Br)cc2)c1,Potency,[1],inactive
same,Potency,[2],inactive
same,Potency,[4],inactive
